# A number with no mark means an inactive call. Results filed as inconclusive are left out. Activity calls are given as the source filed them. Unless noted, calls follow the shape of the full dose curve.
# Biological target: Nuclear receptor subfamily 1 group I member 2 (Homo sapiens) (UniProt O75469)
# Experiment: Dual reporter qHTS for antagonist of Pregnane X Receptor (hPXR) against the NCATS DSHEA and TCM libraries: Luminescence Readout (AID 1920060; active = well fitted curve in the direction sought with a large enough effect;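 also: HepG2 cells carrying hPXR luciferase reporter stimulated with rifampicin at 2 µM; 0% is about no effect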)
# Details: hPXR dual reporter cells, luciferase luminescence, antagonist mode; series mostly up to 40 µM
# Method in brief: (§1)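 In antagonist mode, 2 uM rifampicin was added to hPXR-Luc HepG2 cells alongside test substances, incubated 24 h at 37 C; luminescence gave reporter activity, and CellTiter-Fluor fluorescence (405/540 nm) gave viability.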
# Chain of Nuclear receptor subfamily 1 group I member 2 (Homo sapiens) (O75469 whole entry, looked up): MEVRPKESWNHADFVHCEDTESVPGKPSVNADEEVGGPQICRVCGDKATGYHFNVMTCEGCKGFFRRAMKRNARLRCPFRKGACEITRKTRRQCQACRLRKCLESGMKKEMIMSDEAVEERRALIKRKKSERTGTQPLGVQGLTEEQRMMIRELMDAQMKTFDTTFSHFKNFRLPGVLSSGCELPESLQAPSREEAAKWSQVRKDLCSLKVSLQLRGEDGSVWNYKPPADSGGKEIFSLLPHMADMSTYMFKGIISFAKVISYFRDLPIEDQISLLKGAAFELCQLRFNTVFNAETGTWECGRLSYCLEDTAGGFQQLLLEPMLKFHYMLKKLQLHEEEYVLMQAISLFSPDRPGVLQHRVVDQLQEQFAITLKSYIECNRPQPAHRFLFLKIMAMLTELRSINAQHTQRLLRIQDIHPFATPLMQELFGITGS
row,Compound,outcome
1,COc1ccc(C(C)=O)c(O)c1,inactive
2,C[C@@]12C[C@@]3(O)O[C@@H](O1)[C@]1(COC(=O)c4ccccc4)[C@@H]3C[C@@]12O[C@@H]1O[C@H](CO)[C@@H](O)[C@H](O)[C@@H]1O,inactive
3,O=C1c2c(O)cccc2[C@@H]([C@@H]2O[C@H](CO)[C@@H](O)[C@H](O)[C@H]2O)c2cc(CO)cc(O)c21,inactive

# System: not listed separately
# Experiment: Dual reporter qHTS for antagonist of Pregnane X Receptor (hPXR) against the NCATS DSHEA and TCM libraries: Fluorescence Readout (AID 1920061; active = well fitted curve in the direction sought with a large enough effect; also: 0% is about no effect)
# Details: PXR dual reporter cells, antagonist mode; series mostly up to 40 µM
# Method in brief: as §1
row,Compound,outcome
1,COc1ccc(C(C)=O)c(O)c1,inactive
2,C[C@@]12C[C@@]3(O)O[C@@H](O1)[C@]1(COC(=O)c4ccccc4)[C@@H]3C[C@@]12O[C@@H]1O[C@H](CO)[C@@H](O)[C@H](O)[C@@H]1O,inactive
3,O=C1c2c(O)cccc2[C@@H]([C@@H]2O[C@H](CO)[C@@H](O)[C@H](O)[C@H]2O)c2cc(CO)cc(O)c21,inactive
4,C=C(C)[C@@H]1CC[C@]2(C(=O)O)CC[C@]3(C)[C@H](CC[C@@H]4[C@@]5(C)CC[C@H](O)C(C)(C)[C@@H]5CC[C@]43C)[C@@H]12,inactive

# System: not listed separately
# Experiment: qHTS drug screen for cell cycle checkpoint inhibitors in PARPi-resistant BRCA-mutant ovarian cancer cell lines. (AID 1963452); also: potency is read from the fitted curve at half-maximal effect
# Details: PEO1/OlaR viability, CellTiter-Glo luminescence, 96 h
# Method in brief: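 PEO1, PEO4 and PEO1/OlaR ovarian cancer cells, 600 per well, exposed 96 h at 37C to a dilution series. Viability read by CellTiter-Glo luminescence, normalized to DMSO and empty wells; activity summarized as Z-AUC.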
row,Compound,Potency
1,C#CCC(Cc1cnc2nc(N)nc(N)c2n1)c1ccc(C(=O)N[C@@H](CCC(=O)O)C(=O)O)cc1 (stereo partly specified),7.8 nM (active)
2,COc1ccc(C=Cc2cc(OC)c(OC)c(OC)c2)cc1NC(=O)[C@H](N)CO,54.9 nM (active)
3,COC[C@H](NC(=O)c1cnc(C)s1)C(=O)N[C@@H](COC)C(=O)N[C@@H](Cc1ccccc1)C(=O)[C@@]1(C)CO1,138 nM (active)

# Same assay, conditions: PEO1/OlaR viability, CellTiter-Glo luminescence, 96 h; stronger effect = lower value
row,Compound,Z-AUC
1,C=CC(=O)N1CCc2ccc(-n3c(=O)ccc4cnc5ccc(-c6cnn(C)c6)cc5c43)cc21,-0.366
2,Cc1ncc(-c2ccnc(Nc3ccc(S(C)(=O)=O)cc3)n2)n1C(C)C,-1.39
3,NC(=NCCCCCCN=C(N)N=C(N)Nc1ccc(Cl)cc1)N=C(N)Nc1ccc(Cl)cc1,0.994
4,CCNC(=O)c1cc2c(-c3cc(OCCN4CCCC4)c(Cl)cc3Cl)nc(N)nc2s1,-0.792
5,CC(C(C)N1CC(=O)NC(=O)C1)N1CC(=O)NC(=O)C1 (stereo unspecified),0.386
6,Cc1ccc(-n2[nH]c(C)c(N=Nc3cccc(-c4cccc(C(=O)O)c4)c3O)c2=O)cc1C,-0.217
7,NC(=O)Nc1cc(-c2ccc(CN3CCOCC3)cc2)sc1C(N)=O,0.59
8,NC(=O)c1cccc(-c2cccc(OC(=O)NC3CCCCC3)c2)c1,-0.0721
9,c1ccc(CNc2nc(NCc3ccccc3)c3ccccc3n2)cc1,0.198
10,CN(CC(=O)N(Cc1ccc(C2CCCCC2)cc1)c1ccc(C(=O)O)c(O)c1)S(=O)(=O)c1c(F)c(F)c(F)c(F)c1F,0.87
11,C[C@H](NC(=O)Cc1cc(F)cc(F)c1)C(=O)N[C@H](C(=O)OC(C)(C)C)c1ccccc1,-0.609
12,Cc1cc(C(=O)NOCCO)c(Nc2ccc(I)cc2F)n(C)c1=O,-0.774
13,CCc1ccc(C(=O)Nc2cc(CN3CCN(C)CC3)cc(C(F)(F)F)c2)cc1C#Cc1cnc2ccnn2c1,-0.668
14,N#Cc1cc(NC(=O)Nc2nnc(-c3ccncc3)s2)ccc1-c1cn[nH]c1,-0.0161
15,O=S(=O)(O)CCSSCCS(=O)(=O)O,-0.0996
16,O=C(O)CCCCCC(=O)NN=C1CCCC1,1.41

row,Compound,Z-AUC
1,CC(N[C@H]1CCCC[C@H]1NC(=O)c1ccc(Cl)cc1)c1cccc2ccccc12 (stereo partly specified),0.148
2,C=C(C)[C@@H]1CC[C@]2(C(=O)O)CC[C@]3(C)[C@H](CC[C@@H]4[C@@]5(C)CC[C@H](O)C(C)(C)[C@@H]5CC[C@]43C)[C@@H]12,1.23
3,O=C1CSC(=O)N1C(CCc1ccncc1)COc1ccc(-c2cccc([N+](=O)[O-])c2)cc1 (stereo unspecified),0.623
4,Oc1ccc(-c2ccc(-c3cc(Nc4cccc(CNC5CC5)c4)n[nH]3)cc2)c(O)c1,-0.35
5,CC(Oc1ccc(O)cc1)(P(=O)(O)O)P(=O)(O)O,0.474
6,N#Cc1c(NC(=O)c2cccc3ccccc23)sc2c1CCCC2,-0.477
7,Nc1nc(N)c2nc(-c3cccc(O)c3)c(-c3cccc(O)c3)nc2n1,0.00904
8,Cc1ccccc1C(=O)Nc1ccc(C(=O)N2CCCC(O)c3cc(Cl)ccc32)c(C)c1 (stereo unspecified),-0.543
9,C=Cc1c(C)c2cc3nc(cc4[nH]c(cc5nc(cc1[nH]2)C(C)=C5CCC(=O)O)c(CCC(=O)OC)c4C)[C@@]1(C)C3=CC=C(C(=O)OC)[C@H]1C(=O)OC,0.838
10,CN(C)c1ccc2cc(C(=O)N[C@@H](CCCN=C(N)CCl)C(=O)NCc3ccccc3)ccc2c1,1.15
11,c1cc(N[C@@H]2CCNC2)nc(-c2cnc3ccc(-c4cn[nH]c4)cn23)c1,-1.39
12,COc1cc2c(cc1OC)[C@@H]1C(=O)c3ccc4c(c3O[C@@H]1CO2)C=CC(C)(C)O4,-0.868
13,Cn1cnc2c(F)c(Nc3ccc(Br)cc3F)c(C(=O)NOCCO)cc21,-0.612
14,CCc1nc(-c2cccc(C)c2)c(-c2ccnc(NC(=O)c3ccccc3)c2)s1,-0.209
15,COc1cc(CCc2cc(NC(=O)c3ccc(N4C[C@@H](C)N[C@@H](C)C4)cc3)n[nH]2)cc(OC)c1,-1.36

# Reference: PubChem BioAssay (NCATS)
